From PubChem
Shown is part of a subset that was picked to be rich in hits.
Pf apPOL inh: Pf-apPOL inhibitors, biochemical, fluorescence; AID 1794808, 2022; Recombinant Pf-apPOL, molecular beacon fluorescence, 1.5 h; Plasmodium falciparum apicoplast DNA polymerase (apPOL); 210,000 compounds, 0.25% hits; inhibition, % at 10 µM
mHTT CaM bind: mutant huntingtin-calmodulin interaction inhibitors – biochemical, AlphaScreen, primary screen; 190,000 compounds, 3.6% hits; P42858; inhibition, % at 15 µM; AlphaScreen His-mHTT/GST-CaM binding, luminescence;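 note: 0% = both proteins with DMSO and 100% = one protein alone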
Target sequence (P42858 whole entry, looked up, stated change not applied): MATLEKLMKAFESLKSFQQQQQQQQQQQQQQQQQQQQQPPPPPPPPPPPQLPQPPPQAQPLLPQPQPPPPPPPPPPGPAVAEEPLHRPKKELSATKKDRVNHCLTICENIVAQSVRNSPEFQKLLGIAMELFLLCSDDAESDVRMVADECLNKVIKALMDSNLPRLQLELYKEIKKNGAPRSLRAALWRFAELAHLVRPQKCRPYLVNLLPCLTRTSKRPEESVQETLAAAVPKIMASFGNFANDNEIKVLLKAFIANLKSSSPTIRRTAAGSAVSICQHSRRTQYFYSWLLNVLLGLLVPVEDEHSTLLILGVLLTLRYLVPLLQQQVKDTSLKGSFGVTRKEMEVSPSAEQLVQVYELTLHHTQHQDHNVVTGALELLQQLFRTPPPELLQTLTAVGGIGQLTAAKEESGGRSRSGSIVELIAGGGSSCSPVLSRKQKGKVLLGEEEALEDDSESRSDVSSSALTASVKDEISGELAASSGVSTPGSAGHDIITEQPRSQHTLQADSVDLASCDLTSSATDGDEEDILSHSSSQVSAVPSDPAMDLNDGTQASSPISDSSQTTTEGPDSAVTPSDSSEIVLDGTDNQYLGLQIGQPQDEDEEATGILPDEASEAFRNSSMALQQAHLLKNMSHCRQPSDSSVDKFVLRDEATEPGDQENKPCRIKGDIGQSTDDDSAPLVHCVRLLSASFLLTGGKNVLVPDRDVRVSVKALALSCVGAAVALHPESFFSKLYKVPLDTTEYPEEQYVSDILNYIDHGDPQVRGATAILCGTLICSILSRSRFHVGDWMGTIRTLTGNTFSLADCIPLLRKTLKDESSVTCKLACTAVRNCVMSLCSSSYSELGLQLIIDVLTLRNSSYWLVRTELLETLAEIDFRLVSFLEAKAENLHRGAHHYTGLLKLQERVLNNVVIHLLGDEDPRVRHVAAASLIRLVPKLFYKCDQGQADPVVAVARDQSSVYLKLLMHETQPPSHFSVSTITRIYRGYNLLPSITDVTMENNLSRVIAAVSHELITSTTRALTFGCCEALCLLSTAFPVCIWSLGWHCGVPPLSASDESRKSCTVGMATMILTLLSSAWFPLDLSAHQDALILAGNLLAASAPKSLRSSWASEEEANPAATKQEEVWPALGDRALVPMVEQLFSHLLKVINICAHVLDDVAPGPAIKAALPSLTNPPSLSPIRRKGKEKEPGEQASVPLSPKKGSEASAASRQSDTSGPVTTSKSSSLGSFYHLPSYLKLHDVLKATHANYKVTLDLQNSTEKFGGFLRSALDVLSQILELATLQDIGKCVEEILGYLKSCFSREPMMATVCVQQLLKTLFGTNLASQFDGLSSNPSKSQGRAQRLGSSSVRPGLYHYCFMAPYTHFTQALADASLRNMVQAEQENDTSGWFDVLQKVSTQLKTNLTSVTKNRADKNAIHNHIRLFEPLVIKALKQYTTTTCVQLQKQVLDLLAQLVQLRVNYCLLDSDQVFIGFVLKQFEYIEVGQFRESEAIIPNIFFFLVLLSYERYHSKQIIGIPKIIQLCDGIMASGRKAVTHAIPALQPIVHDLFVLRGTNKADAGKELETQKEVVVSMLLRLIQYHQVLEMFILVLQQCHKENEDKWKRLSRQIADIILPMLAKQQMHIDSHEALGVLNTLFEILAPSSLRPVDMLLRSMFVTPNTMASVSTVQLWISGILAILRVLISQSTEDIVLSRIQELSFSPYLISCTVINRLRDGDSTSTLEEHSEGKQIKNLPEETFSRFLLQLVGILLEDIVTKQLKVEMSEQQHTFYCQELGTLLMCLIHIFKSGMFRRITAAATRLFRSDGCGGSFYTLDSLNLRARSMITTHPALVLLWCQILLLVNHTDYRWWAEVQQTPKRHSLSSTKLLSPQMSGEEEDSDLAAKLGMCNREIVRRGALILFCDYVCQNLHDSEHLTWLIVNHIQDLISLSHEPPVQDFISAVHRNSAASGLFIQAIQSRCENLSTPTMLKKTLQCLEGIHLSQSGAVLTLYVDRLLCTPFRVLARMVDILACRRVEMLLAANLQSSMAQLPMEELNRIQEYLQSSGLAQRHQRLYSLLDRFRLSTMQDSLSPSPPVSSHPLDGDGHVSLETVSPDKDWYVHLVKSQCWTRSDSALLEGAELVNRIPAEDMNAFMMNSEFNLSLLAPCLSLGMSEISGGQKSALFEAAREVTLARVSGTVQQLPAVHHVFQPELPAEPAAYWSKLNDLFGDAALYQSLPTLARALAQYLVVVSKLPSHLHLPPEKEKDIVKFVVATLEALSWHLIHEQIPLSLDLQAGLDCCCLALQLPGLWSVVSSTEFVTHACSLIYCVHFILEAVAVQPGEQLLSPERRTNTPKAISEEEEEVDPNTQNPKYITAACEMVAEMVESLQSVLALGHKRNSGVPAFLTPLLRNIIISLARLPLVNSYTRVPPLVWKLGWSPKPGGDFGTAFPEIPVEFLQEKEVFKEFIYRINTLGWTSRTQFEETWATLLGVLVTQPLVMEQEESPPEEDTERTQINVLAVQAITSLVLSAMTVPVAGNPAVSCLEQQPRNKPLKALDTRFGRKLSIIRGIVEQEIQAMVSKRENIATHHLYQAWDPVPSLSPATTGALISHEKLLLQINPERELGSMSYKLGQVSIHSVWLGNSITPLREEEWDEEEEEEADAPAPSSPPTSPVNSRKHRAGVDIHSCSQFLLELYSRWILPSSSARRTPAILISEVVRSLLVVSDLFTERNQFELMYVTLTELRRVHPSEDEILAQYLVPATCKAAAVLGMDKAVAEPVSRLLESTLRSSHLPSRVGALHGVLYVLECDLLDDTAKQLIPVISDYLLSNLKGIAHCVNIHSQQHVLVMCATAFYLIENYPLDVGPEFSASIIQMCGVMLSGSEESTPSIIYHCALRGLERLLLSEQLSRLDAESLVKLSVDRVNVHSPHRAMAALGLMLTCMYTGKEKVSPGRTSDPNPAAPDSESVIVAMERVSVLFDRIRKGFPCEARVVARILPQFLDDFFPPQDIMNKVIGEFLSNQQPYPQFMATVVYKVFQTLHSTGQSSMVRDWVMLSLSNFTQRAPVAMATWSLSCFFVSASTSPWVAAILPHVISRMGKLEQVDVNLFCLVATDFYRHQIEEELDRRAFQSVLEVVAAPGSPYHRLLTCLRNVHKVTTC
Numbers without * were called inactive; x = no result given; ! = not confirmed by another sample. Cut-off read from the data, not from the text of the source: active = inhibition above about 50%; inactive = the rest.

SMILES | Pf apPOL inh | mHTT CaM bind
COc1ccc(C)cc1NC(=O)N1CCn2cccc2C1Cc1ccccc1 (stereo not drawn) | -5 | 48
CCOc1ccc(S(=O)(=O)Nc2c(C)cccc2C)c2cccnc12 | 1 | 18
CSCCC(C)(O)CNC(=O)NC1CCCCC1 (stereo not drawn) | -3 | 1
CNCC1C(C)C=C(C)CC1C (stereo not drawn) | -1 | -3
O=[N+]([O-])c1ccc(O)c(N=Cc2sc3ccccc3c2O)c1 | -5 | 43
CN(C)c1cccc(C(=O)N2CCc3c(c(C(=O)NCc4ccccc4)nn3C)C2)c1 | -5 | 50*
Cc1nc(C(=O)NCCc2ccccn2)c(C)n1C1CCN(S(C)(=O)=O)CC1 | -7 | 10
COc1ccc(C(Nc2cccc(C)n2)c2ccc3cccnc3c2O)cc1 (stereo not drawn) | 3 | 100*
N#CC1=C(N)Oc2n[nH]c(-c3ccc4c(c3)OCO4)c2C1c1ccc(Cl)cc1 (stereo not drawn) | -4 | 81*
O=C(CN1C(=O)S/C(=C\c2ccc(Br)cc2)C1=O)Nc1ccc(O)cc1 | -1 | 52*
C=CSc1sc(Cl)c(N2CCCCCC2)c1[N+](=O)[O-] | 6 | 43
Fc1cc2c(c(Cn3c4ccccc4c4nc5ccccc5nc43)c1)OCOC2 | -2 | -10
CCOC(=O)N1CCc2c(sc(N)c2C(=O)Nc2cc(OC)ccc2OC)C1 | -8 | 54*
Cc1cccc(Nc2c([N+](=O)[O-])cc([N+](=O)[O-])c3cccnc23)c1 | -4 | 33
O=c1ccc2ccc(Oc3ccc(C(F)(F)F)cc3[N+](=O)[O-])cc2o1 | 2 | -3
NC(=NS(=O)(=O)c1cc(Cl)c(Oc2ccc([N+](=O)[O-])cc2Cl)c(Cl)c1)c1ccccn1 | 7 | x
O=C(/C=C/c1ccccc1)Nc1c2c(nn1-c1ccc([N+](=O)[O-])cc1)CSC2 | -10 | 56*
COc1ccc(OC)c(/C=C(\C#N)c2[nH]nc(N)c2C#N)c1 | -64 | 61*
CCOc1cc(/C=C2\SC(=Nc3ccccc3)NC2=O)cc(Br)c1O | -52 | 86*
COc1ccc(CCNC(=O)C2CC(c3ccccc3F)=NO2)cc1OC (stereo not drawn) | -2 | -8
CCc1ccccc1NC(=O)c1cc2n(n1)CCCN(Cc1cccc(F)c1)C2=O | -2 | 2
O=C(C=Cc1ccncc1)c1ccc(O)cc1 | -5 | -5
COc1ccccc1N1CCN(C(=O)C2CCCc3c2[nH]c2ccccc32)CC1 (stereo not drawn) | 6 | 59*
Cc1n[nH]c(C)c1S(=O)(=O)NCCc1ccccc1 | -2 | -4
Cc1c(C)c(C)c(CSCC(=O)NN)c(C)c1C | 24 | x
SMILES | Pf apPOL inh | mHTT CaM bind
CC(C(=O)Nc1cccc2c1C(=O)c1ccccc1-2)N1C(=O)C2C3C=CC(C3)C2C1=O (stereo not drawn) | -1 | 61*
CN(C)CCNC(=O)c1ccc(S(=O)(=O)N2CCCC2)cc1 | 55* | -5
CCOc1ccc(C(=O)Nc2ccccc2N2CCOCC2)cc1Br | -6 | -10
Oc1ccc(-c2csc(Nc3ccccn3)n2)c(O)c1 | 2 | 96*
Clc1ccc(CN2CCc3nc(N4CCN(c5ncccn5)CC4)ncc3C2)cc1 | -2 | 100*
CC(C)c1ccc(NC(=O)C2CCC(=O)N2)cc1 (stereo not drawn) | -3 | 2
COCC(C)(O)CNC(=O)c1cc(C)on1 (stereo not drawn) | -3 | -10
Cc1ccc(S(=O)(=O)N=C2C=CC(=O)c3ccccc32)c(C)c1 | 4 | 86*
Cn1nccc1C(=O)N1CCCCC1c1nc(-c2cnccn2)no1 (stereo not drawn) | -3 | 0
CCCCCCC=NNc1ccc([N+](=O)[O-])cc1[N+](=O)[O-] | -14 | x
Cc1ccc(CNC(=O)Cc2cn(C)c3ncccc23)cc1 | 2 | -15
O=C(c1cc2ccccc2[nH]1)N1CCCN(c2cc(-c3ccc4c(c3)OCO4)[nH]n2)CC1 | -7 | 56*
CC1(C)CC(=O)C2=C(C1)Nc1nc(-c3ccccc3)nn1C2c1ccccc1 (stereo not drawn) | -2 | 43
O=C(Nc1ccc2c(N3CCCC3)ncnc2c1)C1CCCO1 (stereo not drawn) | 1 | 0
O=C(Nc1cc(C(F)(F)F)ccc1Cl)c1cccc(Br)c1 | -1 | -19
Cc1ccc(C)c(N2CCN(C(=O)c3ccc4c(c3)N(C)C(=O)C3CCCCN43)CC2)c1 (stereo not drawn) | -1 | 94*
CCN1c2ccccc2-n2cccc2C12CCN(C(=O)Nc1ccccc1C)CC2 | -2 | 4
CN(CCc1ccccn1)C(=O)/C(=C\c1ccccc1)NC(=O)c1ccccc1 | -1 | 4
CC1CCCN(Cc2nc(-c3ccc(N4CCSCC4)nc3)no2)C1 (stereo not drawn) | -1 | 4
COC(=O)c1ccccc1NC(=O)N1CCC2(CC1)Nc1cc(F)ccc1-n1cccc12 | 2 | 46
O=[N+]([O-])c1ccc(N2CCCC2)cc1Sc1cccc2cccnc12 | -2 | 101*
Cc1cc(C(=O)Nc2ccccc2)c(C)o1 | -9 | 5
CCOc1ccc2nc(SC)nc(C)c2c1 | -10 | -2
Cc1noc(-c2ccc3c(c2)OCO3)c1C(=O)N(C)Cc1ccccc1 | -1 | -5
O=C1Nc2ccc(Br)cc2/C1=C\c1c(Cl)cccc1Cl | 3 | 100*
SMILES | Pf apPOL inh | mHTT CaM bind
Cc1ccc(-c2cn3c(n2)N(C(=O)c2cnccn2)CCC3)cc1 | 0 | 0
CC(C)CC1C(=O)N(Cc2cn(CCC3OCCCO3)nn2)CCS(=O)(=O)N1Cc1ccc(-c2ccccc2)cc1 (stereo not drawn) | -6 | 54*
Cc1nc(-c2cccnc2)nc2c1CCC(=O)N2Cc1ccccn1 | -12 | 2
O=C(NCCc1ccco1)C1CCN(Cc2cc3ccccc3n2Cc2ccccc2)CC1 | 1 | 58*
CC(C)c1cc(C2CCCN2C(=O)c2ccc3c(c2)OCO3)no1 (stereo not drawn) | 1 | -4
CCOc1ccccc1NC(=O)c1c(NCc2ccncc2)sc2c1CCC2 | -21 | 29
O=C(Nc1ccc(F)cc1)C1CC(=O)N(CCc2c[nH]c3ccc(Cl)cc23)C1 (stereo not drawn) | -11 | 55*
Nc1nc(O)c(C2=c3ccccc3=NC2=O)s1 | x | 16
CC(=O)N1CCN(c2nc3c(s2)CC(C(=O)NCc2cccc(C)c2)CC3)CC1 (stereo not drawn) | 0 | 22
O=C(Nc1cccnc1)C1CCc2nc(N3CCCCC3)ncc2C1 (stereo not drawn) | 0 | -7
Cc1cccc(-n2nc3c(c2NC(=O)COc2ccc(Cl)cc2)CSC3)c1 | -3 | -2
CCS(=O)(=O)N1CCN(c2nc(C)nc(C)c2Cc2ccc(Cl)cc2)CC1 | 1 | 53*
COc1ccc(Cc2c(O)nc(SCC(=O)Nc3ccc(OC)cc3)[nH]c2=O)cc1 | 0 | 5
Fc1ccc(-c2csc(Nc3ccc(Cl)cc3)n2)cc1 | -1 | 97*
COc1cc(O)c(C(CCN2CCN(c3ccccc3)CC2)c2cc(OC)c(OC)c(OC)c2)c(OC)c1 (stereo not drawn) | -5 | 100*
COc1ccc(N2CC(c3nnc(NC(=O)Cc4cccc(OC)c4)o3)CC2=O)cc1 (stereo not drawn) | -3 | 53*
COc1cccc(C2C3CC(C(C)(C)C)CC=C3C(C#N)=C(N)C2(C#N)C#N)c1O (stereo not drawn) | -1 | 40
Cc1ccc(-c2ncc(C(=O)N3CCCC3)c(N3CCCCC3)n2)cc1 | -6 | 22
CC1=CCC23CC1C(=O)C=C2CC(C)(C)CC3=O (stereo not drawn) | -18 | x
Cc1cccc(-c2cc3n(n2)CCCN(C(=O)CCCc2ccccc2)C3)c1 | -9 | 56*
